Results taken from the supplement of paper PMC10646978.
± gives the standard deviation.

Key:
Conditions in all cases: modulator concentration 10 µM
[1] = system: RAW-Dual (murine macrophage reporter line); assay: NF-kB reporter (SEAP) activity fold change vs agonist alone; higher = enhanced NF-kB activity
How it was run: (§1)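 Compound reached 10 μM final in each well by pin transfer, onto RAW-Dual murine macrophage reporter cells seeded at 50 000 per well in 384-well plates. After 1 hour at 37 °C, the cells were stimulated overnight with a PRR agonist. SEAP in the supernatant was read with QUANTI-Blue at 620 nm absorbance for NF-κB, and Lucia luciferase was read with QUANTI-Luc luminescence for IRF. Each signal was turned into fold change against the mean agonist-only control on the same plate, and two replicate plates were averaged with propagated errors.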

[2] = system: RAW-Dual (murine macrophage reporter line); assay: IRF reporter (Lucia luciferase) activity fold change vs agonist alone; higher = enhanced IRF activity
How it was run: as §1

[3] = system: RAW-Dual (murine macrophage reporter line); assay: viability score (confluency relative to resting cells, overnight) (fraction); higher = more viable, active = viable (0.7 or more)
How it was run: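 A compound met the cutoff when both of two confluency masks exceeded 70% of resting cells. Those masks were made with IncuCyte software from IncuCyte images of RAW-Dual macrophages treated overnight at 10 μM final. This is the basis of the viability score, which is confluency relative to resting cells.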

[4] = agonist: CpG ODN 1826 0.5 ug/mL

Row | SMILES | NF-kB reporter [1, 4] | NF-kB reporter ([1]; agonist: LPS 0.1 ug/mL) | NF-kB reporter ([1]; agonist: MPLA […]) | IRF reporter ([2]; agonist: 3'3'-cGAMP 10 ug/mL) | IRF reporter ([2]; agonist: LPS 0.1 ug/mL) | IRF reporter ([2]; agonist: MPLA […]) | viability score [3]
1 | CC(=NNC(=O)CSc1nc2ccccc2n1Cc1ccccc1)c1ccc(Br)cc1 | 0.996 ± 0.12 | 0.996 ± 0.1 | 1.04 ± 0.036 | 0.942 ± 0.042 | 0.946 ± 0.16 | 1.01 ± 0.29 | 0.996 (active)
2 | Cc1cc(Nc2cc(N3CCN(C)CC3)nc(Sc3ccc(NC(=O)C4CC4)cc3)n2)n[nH]1 | 0.0769 ± 0.0068 | 0.142 ± 0.0072 | 0.23 ± 0.021 | 0.136 ± 0.011 | 0.537 ± 0.041 | 0.451 ± 0.06 | 0.91 (active)
3 | CC1CC(OC(=O)C(O)c2ccccc2)CC(C)(C)N1C (centres undefined) [Prestw-794] | 1.07 ± 0.17 | 1.25 ± 0.12 | 1.02 ± 0.08 | 0.97 ± 0.027 | 1.09 ± 0.2 | 1.22 ± 0.15 | 1 (active)
4 | CC(=O)N1N=C(c2ccc(N(C)C)cc2)CC1c1ccccc1 (centres undefined) | 0.932 ± 0.08 | 1.04 ± 0.073 | 1.01 ± 0.047 | 0.794 ± 0.048 | 1.01 ± 0.042 | 1.1 ± 0.072 | 1 (active)
5 | COc1cccc(-c2csc(NC(=O)C3CC3)n2)c1 | 1.16 ± 0.19 | 1.44 ± 0.11 | 1.31 ± 0.17 | 1.19 ± 0.053 | 1.26 ± 0.26 | 1.35 ± 0.14 | 1 (active)
6 | CCCN1CCC(NCCc2ccc(Cl)cc2)CC1 | 1.18 ± 0.069 | 0.97 ± 0.081 | 1.1 ± 0.036 | 0.761 ± 0.028 | 0.994 ± 0.065 | 0.943 ± 0.11 | 0.995 (active)
7 | CCN1C(=O)C(=Cc2c[nH]c3ccccc23)SC1=S | 0.67 ± 0.075 | 0.994 ± 0.081 | 0.868 ± 0.033 | 0.813 ± 0.16 | 1.02 ± 0.084 | 1.36 ± 0.18 | 0.804 (active)
8 | COc1ccc(C(=O)NCc2ccc(OCCN(C)C)cc2)cc1OC.Cl | 0.988 ± 0.15 | 1.05 ± 0.079 | 0.925 ± 0.059 | 0.88 ± 0.027 | 1.21 ± 0.1 | 1.08 ± 0.085 | 0.994 (active)
9 | O=C(C1COCC(=O)N1Cc1ccccc1)N1CCN(c2cccc(Cl)c2)CC1 (centres undefined) | 1.01 ± 0.05 | 1.09 ± 0.089 | 1.08 ± 0.064 | 1.01 ± 0.051 | 1.24 ± 0.075 | 1.29 ± 0.11 | 1.01 (active)
10 | CC(O)(P(=O)(O)O)P(=O)(O)O | 0.76 ± 0.033 | 0.997 ± 0.1 | 1.08 ± 0.079 | 0.956 ± 0.069 | 1.14 ± 0.27 | 1.26 ± 0.4 | 0.98 (active)
11 | Cc1cccc(NC(=O)CSc2nc(N3CCCCC3)nc3ccccc23)c1 | 0.963 ± 0.088 | 1.11 ± 0.092 | 0.98 ± 0.13 | 0.955 ± 0.055 | 1.22 ± 0.13 | 1.43 ± 0.26 | 0.993 (active)
12 | CC1=CCC(C2Nc3ccccc3-c3nnc(SCc4ccc(C)cc4)nc3O2)CC1 (centres undefined) | 1.05 ± 0.13 | 1 ± 0.057 | 0.881 ± 0.053 | 0.978 ± 0.053 | 1.5 ± 0.1 | 1.22 ± 0.15 | 1.01 (active)
13 | COc1ccc([C@H]2CNC(=O)C2)cc1OC1CCCC1 | 2.61 ± 0.4 | 2.21 ± 0.38 | 1.9 ± 0.14 | 0.902 ± 0.039 | 1.03 ± 0.22 | 1.41 ± 0.15 | 0.982 (active)
14 | COc1ccc(-c2cc(C(F)(F)F)n3nc(C(=O)Nc4cc(OC)c(OC)c(OC)c4)c(Cl)c3n2)cc1OC | 0.885 ± 0.081 | 1.01 ± 0.089 | 0.795 ± 0.058 | 0.566 ± 0.14 | 1.27 ± 0.19 | 1.1 ± 0.12 | 1.01 (active)
15 | CCOC(=O)C1=C(C)NC(C)=C(C(=O)OCC)C1c1ccc(OC)cc1 | 0.973 ± 0.088 | 1.05 ± 0.066 | 1.02 ± 0.068 | 1.17 ± 0.044 | 0.867 ± 0.081 | 0.987 ± 0.27 | 0.946 (active)
16 | CCSC1=C(C#N)C2(CCCC2)C(C#N)C(=O)N1 (centres undefined) | 1.13 ± 0.18 | 0.964 ± 0.086 | 0.91 ± 0.081 | 0.789 ± 0.021 | 1.34 ± 0.2 | 1.42 ± 0.23 | 0.988 (active)
17 | Cc1ccc(Nc2nc(N3CCOCC3)nc(N3CCN(c4ccccc4)CC3)n2)cc1 | 0.454 ± 0.029 | 1.05 ± 0.084 | 1.98 ± 0.059 | 0.711 ± 0.027 | 1.4 ± 0.067 | 1.9 ± 0.18 | 0.996 (active)
18 | Oc1ccc(C=NCc2ccccc2)cc1 | 1.11 ± 0.12 | 1.08 ± 0.079 | 1.04 ± 0.038 | 0.921 ± 0.11 | 0.999 ± 0.05 | 1.06 ± 0.19 | 1 (active)
19 | OCCCNCC(O)Cn1c2ccc(Br)cc2c2cc(Br)ccc21 (centres undefined) | 0.661 ± 0.043 | 0.653 ± 0.057 | 1.75 ± 0.049 | 0.626 ± 0.046 | 1.19 ± 0.073 | 1.91 ± 0.18 | 0.108 (inactive)
20 | O=C(NC(=S)c1c(-c2ccccc2)cc2ccccn12)c1ccccc1 | 0.746 ± 0.058 | 0.786 ± 0.038 | 0.883 ± 0.078 | 0.516 ± 0.03 | 1.18 ± 0.086 | 1.36 ± 0.18 | 1.01 (active)
21 | CN(C)CCCN1c2ccccc2Sc2ccccc21.Cl | 0.791 ± 0.075 | 0.956 ± 0.12 | 1.25 ± 0.054 | 0.719 ± 0.051 | 0.994 ± 0.07 | 0.798 ± 0.069 | 0.534 (inactive)
22 | COCCCNC(=O)C1CCCN(c2ccc(Sc3ccc(Br)cc3)nn2)C1 (centres undefined) | 0.99 ± 0.1 | 1.1 ± 0.095 | 1.15 ± 0.11 | 0.84 ± 0.03 | 0.966 ± 0.076 | 0.779 ± 0.2 | 0.993 (active)
